ChEMBL document CHEMBL3433997, “St. Jude Leishmania screening dataset” (2016)

Experiments:
Assay type in all cases: functional
[1] = target: Solute carrier family 2, facilitated glucose transporter member 1 (Homo sapiens) (UniProt P11166); assay: ST_JUDE_LEISH: Cytotoxicity at 2uM final concentration against transgenic Leishmania Mexicana promastigotes LmGLUT1 that are glucose transport deficient and complemented with the human glucose transporter GLUT1. Activity is measured by DNA content using SYBR green in vitro
Solute carrier family 2, facilitated glucose transporter member 1 (Homo sapiens), sequence (P11166 whole entry): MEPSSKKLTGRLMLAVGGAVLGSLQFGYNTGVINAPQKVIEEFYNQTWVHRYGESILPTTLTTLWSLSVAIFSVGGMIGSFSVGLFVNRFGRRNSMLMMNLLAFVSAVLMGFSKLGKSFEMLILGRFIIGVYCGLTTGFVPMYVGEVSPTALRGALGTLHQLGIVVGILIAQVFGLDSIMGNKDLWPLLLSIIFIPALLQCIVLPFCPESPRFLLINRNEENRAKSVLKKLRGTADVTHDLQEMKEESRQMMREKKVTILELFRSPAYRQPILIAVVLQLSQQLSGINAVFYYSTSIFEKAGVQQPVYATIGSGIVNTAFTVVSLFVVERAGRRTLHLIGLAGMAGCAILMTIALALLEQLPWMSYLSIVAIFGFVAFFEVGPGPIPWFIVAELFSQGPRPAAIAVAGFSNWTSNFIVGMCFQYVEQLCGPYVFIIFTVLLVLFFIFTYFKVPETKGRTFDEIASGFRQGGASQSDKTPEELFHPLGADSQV

[2] = target: Hexose transporter 1 (Plasmodium falciparum) (UniProt O97467); assay: ST_JUDE_LEISH: Cytotoxicity at 2uM final concentration against transgenic Leishmania Mexicana promastigotes LmPfHT that are glucose transport deficient and complemented with the Plasmodium falciparum hexose transporter. Activity is measured by DNA content using SYBR green in vitro
[3] = target: Glucose transporter (Leishmania mexicana) (UniProt O61059); assay: ST_JUDE_LEISH: Cytotoxicity at 2uM final concentration against transgenic Leishmania Mexicana promastigotes LmGT2 that are glucose transport deficient and complemented with the L. Mexicana glucose transporter 2. Activity is measured by DNA content using SYBR green in vitro

Compound	inhibition [1]	inhibition [2]	inhibition [3]
CCN(CC)CCc1ccc2c(=O)cc(CCc3cccc(F)c3F)n(CC(=O)N(C)Cc3ccc(-c4ccc(C(F)(F)F)cc4)cc3)c2c1	5.18%	5.23%	3.78%
O=C(CCn1cncn1)N1CCCC(c2[nH]c3ccccc3c2-c2ccncc2)C1 (stereo unspecified)	-2.2%	-3.57%	1.39%
O=C(Nc1nccs1)c1cn(-c2ccccc2)nc1-c1ccc(Cl)s1	3.1%	2.82%	3.16%
Cc1cnc(Nc2ccccc2)nc1N[C@@H](CCCN)C(=O)Nc1ccccc1	-1.01%	-0.2%	-0.3%
O=C(Nc1cccc(N2CCC(NCCCn3ccnc3)CC2)c1)c1cccc(C(F)(F)F)c1	0.98%	-0.71%	3.8%
CCc1cc(CNC2CCN(CCc3c(F)cnc4ccc(OC)nc34)CC2)cc2c1OCCO2	23.9%	34.5%	19.9%
CCOc1ccc2c(=NN=Cc3cccc(OC)c3OC)cc(C)[nH]c2c1	4.91%	5.53%	6%
CCCN(CCCCCCNCCc1ccc(Cl)cc1)CCc1ccc(O)c(O)c1	-4.9%	-1.72%	-4.57%
CC(=O)Nc1cccc(C(=O)Nc2ccc(-c3cccc(-c4nc5cccc(C)c5[nH]4)c3)cc2)c1	0.48%	1.78%	0.36%
O=C(NCc1ccccc1)OC1CNCCC1c1ccc(C(O)Cc2ccccc2)cc1 (stereo unspecified)	1.68%	1.62%	2.32%
NC(=O)c1ccsc1NC(=O)CNC(c1ccccc1)c1ccccc1	2.02%	3.09%	1.15%
CC(C)CC(C)NC(=O)C1Cc2c([nH]c3ccc(F)cc23)C2(CCN(Cc3ccccc3)CC2)N1 (stereo unspecified)	7.56%	12.3%	7.75%
